Test results taken from PubChem BioAssay AID1159580 (chemical genetic matrix, 2015).
Values joined by “and” are separate entries in the source; they are usually repeats but may differ in a detail not shown here. Equal values may be shown once. The campaign covered roughly 5,500 compounds. About 2,000 (36%) were called active. About 18% were inconclusive and are not listed. No stated cut-off is given here; in the data, active means normalized growth mostly below about 0.91 (no sharp cut-off); inconclusive means no clear call, values can overlap the other calls; inactive means mostly above about 0.92. Some of the results follow.

Experiment: chemical genetic growth profiling, strain panel (AID 1159580);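 further: tested at 20 µM; growth read once vehicle control cultures reached saturation at 30 °C; 1 = growth at the plate median or of vehicle wells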
Settings: S. cerevisiae deletion strains, growth OD
[1] = locus YAL013W, strain DEP1, stronger effect = lower value
[2] = locus YBR229C, strain ROT2, stronger effect = lower value
[3] = locus YCL061C, strain MRC1, stronger effect = lower value
[4] = locus YDL101C, strain DUN1, stronger effect = lower value
[5] = locus YDR150W, strain NUM1, stronger effect = lower value
[6] = locus YEL061C, strain CIN8, stronger effect = lower value
[7] = locus YGR078C, strain PAC10, stronger effect = lower value
[8] = locus YGR229C, strain SMI1, stronger effect = lower value
[9] = locus YHR030C, strain SLT2, stronger effect = lower value
[10] = locus YHR087W, strain rtc3, stronger effect = lower value
[11] = locus YJR043C, strain POL32, stronger effect = lower value
[12] = locus YJR075W, strain HOC1, stronger effect = lower value
[13] = locus YKL190W, strain CNB1, stronger effect = lower value
[14] = locus YLR039C, strain RIC1, stronger effect = lower value
[15] = locus YLR058C, strain SHM2 (second series), stronger effect = lower value
[16] = locus YLR085C, strain ARP6, stronger effect = lower value
[17] = locus YLR262C, strain YPT6, stronger effect = lower value
[18] = locus YML094W, strain GIM5, stronger effect = lower value
[19] = locus YMR219W, strain ESC1, stronger effect = lower value
[20] = locus YMR263W, strain SAP30, stronger effect = lower value
[21] = locus YMR307W, strain GAS1, stronger effect = lower value
[22] = locus YNL128W, strain TEP1, stronger effect = lower value
[23] = locus YNL153C, strain GIM3, stronger effect = lower value
[24] = locus YNL298W, strain CLA4 (second series), stronger effect = lower value
[25] = locus YNL322C, strain KRE1, stronger effect = lower value
[26] = locus YNR030W, strain Alg12, stronger effect = lower value
[27] = locus YPL055C, strain LGE1, stronger effect = lower value
[28] = locus YPL241C, strain CIN2, stronger effect = lower value
[29] = locus YPR135W, strain CTF4, stronger effect = lower value

Measured: normalized growth

Cc1ccc2cc(NC(=O)c3ccco3)ccc2n1
inactive: [1] 0.987 | [2] 0.998 | [3] 0.991 | [4] 1.02 | [5] 0.901 | [7] 0.989 | [8] 0.989 | [10] 1.01 | [11] 0.998 | [12] 0.994 | [14] 0.972 | [15] 1.01 | [17] 1.01 | [18] 0.96 | [19] 1 | [20] 0.938 | [22] 0.962 | [23] 1 | [25] 1.01 | [27] 0.92
active: [6] 0.895 | [9] 0.309 | [13] 0.9 | [16] 0.286 | [21] 0.518 | [24] 0.807 | [26] 0.841 | [28] 0.804 | [29] 0.385

O=C(Nc1ccccc1)NC1CCCC1
inactive: [1] 1.02 | [2] 0.983 | [3] 1.02 | [4] 0.989 | locus YDL134C, strain PPH21, stronger effect = lower value 1.01 | [5] 0.983 | [6] 0.965 | [7] 1.01 | [9] 1.07 | [10] 0.997 | [11] 1.04 | [12] 0.992 | [13] 0.991 | [14] 1.01 | [15] 0.997 | [16] 0.991 | [17] 1.05 | [18] 0.96 | [19] 0.997 | [20] 1.01 | [21] 1.03 | [22] 0.941 | [23] 1.01 | [24] 0.985 | [25] 0.996 | [26] 1 | [27] 1.02 | [28] 0.99 | [29] 1.13

O=C(Nc1ccccc1)c1ccccc1O
inactive: [2] 1.01 | locus YCL029C, strain bik1, stronger effect = lower value 0.953 | locus YDL035C, strain GPR1, stronger effect = lower value 0.954 | locus YDL074C, strain BRE1, stronger effect = lower value 0.904 | [4] 0.956 | locus YDL185W, strain tfp1, stronger effect = lower value 0.927 | locus YDL192W, strain arf1, stronger effect = lower value 0.941 | locus YDR101C, strain arx1, stronger effect = lower value 0.953 | locus YDR162C, strain NBP2, stronger effect = lower value 0.963 | locus YDR318W, strain mcm21, stronger effect = lower value 0.981 | locus YDR388W, stronger effect = lower value 0.988 | locus YDR502C, strain sam2, stronger effect = lower value 0.939 | [6] 0.995 | locus YER110C, stronger effect = lower value 0.962 | locus YER155C, strain BEM2, stronger effect = lower value 0.98 | locus YER167W, strain BCK2, stronger effect = lower value 0.982 | locus YGL078C, strain dbp3, stronger effect = lower value 0.943 | locus YGL086W, strain mad1, stronger effect = lower value 0.966 | locus YGL248W, strain PDE1, stronger effect = lower value 0.981 | [7] 0.94 | locus YGR135W, strain pre9, stronger effect = lower value 0.944 | [8] 0.909 | locus YGR252W, strain gcn5, stronger effect = lower value 0.847 | [9] 0.992 and 0.935 | locus YHR079C, strain IRE1 (second series), stronger effect = lower value 0.979 | locus YHR079C, strain IRE1, stronger effect = lower value 0.921 | locus YHR094C, strain hxt1, stronger effect = lower value 0.989 | locus YHR129C, strain ARP1, stronger effect = lower value 0.991 | locus YHR200W, strain rpn10, stronger effect = lower value 0.963 | locus YIL066C, strain RNR3, stronger effect = lower value 0.986 | locus YIL073C, strain SPO22, stronger effect = lower value 0.874 | locus YIL125W, strain kgd1, stronger effect = lower value 0.984 | locus YIR030C, strain dcg1, stronger effect = lower value 0.976 | locus YJL095W, strain BCK1, stronger effect = lower value 0.929 and 0.932 | locus YJL134W, strain LCB3, stronger effect = lower value 0.987 | locus YJL168C, strain set2, stronger effect = lower value 0.992 | locus YJL187C, strain SWE1 (second series), stronger effect = lower value 0.941 | [11] 0.924 | locus YJR066W, strain TOR1, stronger effect = lower value 0.901 | locus YKL009W, strain mrt4, stronger effect = lower value 0.891 | locus YKL068W, stronger effect = lower value 0.964 | locus YKL085W, strain MDH1 (second series), stronger effect = lower value 0.98 | locus YKL085W, strain MDH1, stronger effect = lower value 0.98 | [14] 0.949 | locus YLR058C, strain SHM2, stronger effect = lower value 0.99 | locus YLR102C, strain apc9, stronger effect = lower value 0.976 | [17] 0.945 | locus YLR268W, strain sec22, stronger effect = lower value 0.916 | locus YLR330W, strain CHS5, stronger effect = lower value 0.983 | locus YLR342W, strain FKS1 (second series), stronger effect = lower value 0.968 | locus YLR371W, strain rom2, stronger effect = lower value 0.964 | locus YLR418C, strain cdc73, stronger effect = lower value 0.934 | locus YML016C, strain PPZ1, stronger effect = lower value 1 | locus YML032C, strain rad52, stronger effect = lower value 0.98 | locus YML124C, strain tub3, stronger effect = lower value 0.988 | locus YMR078C, strain ctf18, stronger effect = lower value 0.956 | locus YMR223W, strain ubp8, stronger effect = lower value 0.941 | [21] 0.986 | locus YNL067W, strain RPL9B, stronger effect = lower value 0.9 | [23] 0.94 | locus YNL183C, strain NPR1, stronger effect = lower value 0.885 | locus YNL233W, strain BNI4, stronger effect = lower value 0.945 | locus YNL250W, strain rad50, stronger effect = lower value 0.952 | locus YNL271C, strain bni1, stronger effect = lower value 0.959 | locus YNL298W, strain CLA4, stronger effect = lower value 0.971 | locus YNL307C, strain MCK1, stronger effect = lower value 0.974 | locus YNR052C, strain pop2, stronger effect = lower value 0.978 | locus YOL012C, strain htz1 1.23 | locus YOL147C, strain pex11, stronger effect = lower value 0.987 | locus YOR061W, strain CKA2, stronger effect = lower value 0.997 | locus YOR069W, strain VPS5, stronger effect = lower value 0.995 | locus YOR136W, strain idh2, stronger effect = lower value 0.983 | locus YOR144C, strain elg1, stronger effect = lower value 0.994 | locus YOR231W, strain MKK1, stronger effect = lower value 0.929 | locus YOR316C, strain cot1, stronger effect = lower value 0.989 | [27] 0.921 | [28] 0.994 | locus YPL256C, strain CLN2, stronger effect = lower value 0.901 | locus YPR119W, strain clb2, stronger effect = lower value 0.98 | locus YPR141C, strain kar3, stronger effect = lower value 0.969 | locus YPR163C, strain tif3, stronger effect = lower value 0.982 | locus YPR167C, strain met16, stronger effect = lower value 0.966 | strain wtn01, stronger effect = lower value 0.907
active: locus YBR021W, strain FUR4, stronger effect = lower value 1.18 [resistant] | locus YKR001C, strain vps1, stronger effect = lower value 0.897 | locus YLR113W, strain HOG1, stronger effect = lower value 0.791 | locus YOR184W, strain ser1, stronger effect = lower value 0.861
